Experimental findings from PubChem BioAssay (EPA / NIEHS) are described below.

Results filed as inconclusive are left out. Activity calls are given as the source filed them. The calls were made as follows, unless noted: active = hit-call score of the fitted dose curve at least 0.9, where 1 is the maximum; inconclusive = response in the unintended direction; inactive = score below 0.9.

The target of experiment [1] is mouse Estrogen Receptor alpha (Era), Esr1 (gene 13982) (UniProt P19785). The experiment in a line: NVS_NR_mERa: NovaScreen (NVS) Nuclear Receptor Binding Assay for mouse Estrogen Receptor alpha (Era) (AID 2283378).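 Also: hit means loss of bound radioligand signal relative to DMSO.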 Put shortly: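 Filter radiodetection of radioligand displacement from extracted receptor protein, measured 18 h post-dose. Single 25 uM concentration in duplicate initially, with concentration-series follow-up. Binding loss fitted relative to DMSO.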

Experiment [2] addresses Agonist Androgen Response Element (ARE), AR (gene 367) (UniProt P10275). In words: OT_AR_ARELUC_AG_1440: Odyssey Thera (OT) 24-hour CHO-K1 Luciferase Assay for Agonist Androgen Response Element (ARE) (AID 2283379). In outline: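 CHO-K1 cells carrying an ARE-driven luciferase reporter were exposed to compounds for 24 h. Luminescence was then read after adding a D-luciferin/ATP mix, and activity was scored as a gain in signal over DMSO vehicle.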

Experiment [3] concerns the target Estrogen receptor beta (Homo sapiens) (UniProt Q92731). The experiment in a line: OT_ER_ERbERb_1440: Odyssey Thera (OT) 24-hour HEK293T Protein-Complementation Assay for Estrogen Receptor-beta/-beta Homodimer (AID 2283380).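 Also: scored as signal increase over DMSO baseline for both agonists and antagonists.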 Put shortly: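 HEK293T cells stably expressing ER beta LBD (aa 310-547) homodimer fragment-complementation reporter, dosed 24 h. Cells formaldehyde-fixed, Draq5-stained; gain in nuclear (agonist) or nuclear plus cytoplasmic (antagonist) fluorescence versus DMSO read by laser scanning cytometry.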

For experiment [4], the target named is Estrogen receptor (Homo sapiens) (UniProt P03372). The experiment in a line: OT_ERa_GFPERaERE_0480: Odyssey Thera (OT) 8-hour HeLa Transcription Induction Assay for Estrogen Receptor (AID 2283381; active = hit-call score of the fitted dose curve at least 0.9, where 1 is the maximum; inactive = score below 0.9). In outline:
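Fluorescent reporter signal, imaged by microscopy and scored with image-analysis algorithms, was taken 8 h after chemical dosing of HeLa cells; activity was fitted upward relative to DMSO.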

The target is the same in experiment [5]. The experiment in a line: OT_ERa_GFPERaERE_0120: Odyssey Thera (OT) 2-hour HeLa Transcription Induction Assay for Estrogen Receptor (AID 2283382). In outline: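 HeLa, 384-well, 2 h chemical exposure; GFP reporter induction (ERE), fluorescence microscopy; high content image analysis; positive fitting direction vs DMSO.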
Experiment [6] concerns the target Bile acid receptor (Homo sapiens) (UniProt Q96RI1). In words: OT_FXR_FXRSRC1_0480: Odyssey Thera (OT) 8-hour HEK293T Protein-Complementation Assay for Farnesoid X receptor/SRC-1 Co-activator (AID 2283383). In outline:
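Human kidney HEK293T cells carried FXR/SRC-1 fragment-complementation constructs. Compounds were added and incubated 8 h. Reporter reassembly upon receptor–co-activator interaction was then quantified by fluorescence, with curves fitted in the positive direction relative to DMSO.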

The target of experiment [7] is Retinoic acid receptor RXR-alpha (Homo sapiens) (UniProt P19793). In words: OT_NURR1_NURR1RXRa_0480: Odyssey Thera (OT) 8-hour HEK293T Protein Complementation Assay for Nurr1/retinoid X receptor (RXR) (AID 2283385). Put shortly: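 8 h compound exposure, HEK293T; Nurr1/RXRα fragment complementation; fluorescence intensity; positive fitting direction vs DMSO baseline.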

The target is the same in experiment [8]. The experiment in a line: OT_NURR1_NURR1RXRa_1440: Odyssey Thera (OT) 24-hour HEK293T Protein Complementation Assay for Nurr1/retinoid X receptor (RXR) (AID 2283386). In outline:
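Interaction of Nurr1 with RXRα brings fused reporter fragments together in human HEK293T cells, restoring a functional reporter. Fluorescence intensity is measured 24 h after chemical treatment, and values are analysed in the positive direction against DMSO.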

Experiment [9] addresses Peroxisome proliferator-activated receptor gamma (Homo sapiens) (UniProt P37231). In words: OT_PPARg_PPARgSRC1_0480: Odyssey Thera (OT) 8-hour Protein-Complementation Assay for Peroxisome Proliferator-activated Receptor Gamma / SRC-1 Co-activator (AID 2283387).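 Also: nuclear to cytoplasmic split Venus YFP fluorescence ratio reporting PPARg SRC-1 interaction.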 In outline: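 Split-YFP (IFP1/IFP2) PPARg/SRC-1 reporter, HEK293T, 37 °C, 5% CO2; 8 h compound; formaldehyde fix + Draq5; high-content imaging, N/C ratio, ≥350 cells/image, positive direction vs DMSO.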

The target is the same in experiment [10]. In words: OT_PPARg_PPARgSRC1_1440: Odyssey Thera (OT) 24-hour Protein-Complementation Assay for Peroxisome Proliferator-activated Receptor Gamma/ SRC-1 Co-activator (AID 2283388).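 Also: nuclear to cytoplasmic ratio of reconstituted Venus YFP fluorescence in fixed imaged cells.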 Put shortly:
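Readout is the 488 nm N/C fluorescence ratio from fixed, Draq5-stained HEK293T cells after 24 h compound exposure. Cells carried transiently transfected PPARg and SRC-1 fused to Venus fragments, transfected 48 h before treatment.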

The target of experiment [11] is Bile acid receptor (Homo sapiens) (UniProt Q96RI1). The experiment in a line: OT_FXR_FXRSRC1_1440: Odyssey Thera (OT) 24-hour HEK293T Protein-Complementation Assay for Farnesoid X receptor/SRC-1 Co-activator (AID 2283384). Put shortly:
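Compounds are applied to human kidney HEK293T cells expressing bait and prey fused to reporter protein fragments; after 24 h, reconstituted reporter fluorescence is measured. Activity is fitted as signal gain over DMSO.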

The nature of experiment [12]: CEETOX_H295R_11DCORT: CeeTox H295R High-throughput Steroidogenesis Assay for 11-Deoxycortisol (11DCORT) (AID 2283432; active = hit-call score of the fitted dose curve at least 0.9, where 1 is the maximum; inactive = score below 0.9). The following applies: actives raise or lower the signal. Put shortly:
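Steroidogenesis in human H295R cells: 48 h chemical exposure after forskolin priming, 11-deoxycortisol measured by LC-MS/MS.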

A short description of experiment [13]: CEETOX_H295R_OHPREG: CeeTox H295R High-throughput Steroidogenesis Assay for OH-Pregnenolone (OHPREG) (AID 2283434; active = hit-call score of the fitted dose curve at least 0.9, where 1 is the maximum; inactive = score below 0.9). The following applies: actives raise or lower the signal. Put shortly:
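H295R cells pre-stimulated 48 h with 10 uM forskolin, then exposed 48 h to chemical in 0.1% DMSO. 17alpha-hydroxypregnenolone in medium quantified by MTBE extraction and HPLC-MS/MS; bidirectional fit versus DMSO, viability checked by MTT.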

Experiment [14] is described as follows: CEETOX_H295R_OHPROG: CeeTox H295R High-throughput Steroidogenesis Assay for OH-Progesterone (OHPROG) (AID 2283435; active = hit-call score of the fitted dose curve at least 0.9, where 1 is the maximum; inactive = score below 0.9;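 as to AC50: 17alpha-hydroxyprogesterone secreted into medium measured by HPLC-MS/MS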). Particulars: actives raise or lower the signal. Put shortly:
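H295R, 10 uM forskolin prestim 48 h; cmpd in 0.1% DMSO 48 h; medium MTBE-extracted, HPLC-MS/MS for OH-progesterone; 7-pt std curve; bidirectional fit vs DMSO; MTT viability, chemicals diluted until viability >/=70%.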

A short description of experiment [15]: CEETOX_H295R_CORTIC: CeeTox H295R High-throughput Steroidogenesis Assay for Corticosterone (CORTIC) (AID 2283437; active = hit-call score of the fitted dose curve at least 0.9, where 1 is the maximum; inactive = score below 0.9;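 also: corticosterone secreted into medium quantified by mass spectrometry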). Particulars: actives raise or lower the signal. Put shortly: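 H295R adrenal cells prestimulated 48 hours with 10 uM forskolin, then exposed 48 hours to chemical in 0.1% DMSO. Corticosterone in medium measured by HPLC-MS/MS after MTBE extraction; MTT viability in the same wells; bidirectional fit versus DMSO.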

Experiment [16] in a line: CEETOX_H295R_CORTISOL: CeeTox H295R High-throughput Steroidogenesis Assay for Cortisol (AID 2283438; active = hit-call score of the fitted dose curve at least 0.9, where 1 is the maximum; inactive = score below 0.9;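 also: cortisol secreted into medium quantified by LC-MS/MS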). Particulars: actives raise or lower the signal. Put shortly:
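Forskolin 10 uM 48 h prestim → test cmpd in DMSO (0.1% final) 48 h → medium MTBE-extracted → LC-MS/MS cortisol vs 7-pt std curve. Gain/loss of signal fitted vs DMSO. MTT viability in same wells.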

Experiment [17] can be described thus: CEETOX_H295R_DOC: CeeTox H295R High-throughput Steroidogenesis Assay for DOC (AID 2283439; active = hit-call score of the fitted dose curve at least 0.9, where 1 is the maximum; inactive = score below 0.9). The following applies: actives raise or lower the signal. In outline:
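Readout: 11-deoxycorticosterone in culture medium by reverse-phase C18 HPLC with ESI+ tandem MS after MTBE extraction. Cells: H295R, forskolin-primed (10 uM, 48 h), chemical-treated 48 h; DMSO 0.1% final. Activity fitted bidirectionally versus DMSO.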

The nature of experiment [18]: CEETOX_H295R_ESTRADIOL: CeeTox H295R High-throughput Steroidogenesis Assay for Estradiol (AID 2283440; active = hit-call score of the fitted dose curve at least 0.9, where 1 is the maximum; inactive = score below 0.9;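 also: estradiol secreted into medium quantified by LC-MS/MS after dansyl derivatisation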). The following applies: actives raise or lower the signal. In outline: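 Estradiol in spent medium measured by LC-MS/MS after dansyl chloride derivatisation. Forskolin-primed (10 uM, 48 h) human adrenal H295R cells received test chemical 48 h at 0.1% DMSO; concentrations lowered until MTT viability >/=70%.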

The nature of experiment [19]: CEETOX_H295R_ESTRONE: CeeTox H295R High-throughput Steroidogenesis Assay for Estrone (AID 2283441; active = hit-call score of the fitted dose curve at least 0.9, where 1 is the maximum; inactive = score below 0.9;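 also: estrone secreted into medium measured by LC-MS/MS after dansyl derivatization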). Particulars: actives raise or lower the signal. Put shortly: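 H295R cells prestimulated 48 h with 10 uM forskolin, then exposed 48 h to chemicals in 0.1% DMSO final; estrone in medium extracted with MTBE, dansyl-derivatized, quantified by HPLC-MS/MS; bidirectional fitting versus DMSO, viability by MTT.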

Sequence of Agonist Androgen Response Element (ARE), AR (gene 367) (P10275 whole entry, looked up): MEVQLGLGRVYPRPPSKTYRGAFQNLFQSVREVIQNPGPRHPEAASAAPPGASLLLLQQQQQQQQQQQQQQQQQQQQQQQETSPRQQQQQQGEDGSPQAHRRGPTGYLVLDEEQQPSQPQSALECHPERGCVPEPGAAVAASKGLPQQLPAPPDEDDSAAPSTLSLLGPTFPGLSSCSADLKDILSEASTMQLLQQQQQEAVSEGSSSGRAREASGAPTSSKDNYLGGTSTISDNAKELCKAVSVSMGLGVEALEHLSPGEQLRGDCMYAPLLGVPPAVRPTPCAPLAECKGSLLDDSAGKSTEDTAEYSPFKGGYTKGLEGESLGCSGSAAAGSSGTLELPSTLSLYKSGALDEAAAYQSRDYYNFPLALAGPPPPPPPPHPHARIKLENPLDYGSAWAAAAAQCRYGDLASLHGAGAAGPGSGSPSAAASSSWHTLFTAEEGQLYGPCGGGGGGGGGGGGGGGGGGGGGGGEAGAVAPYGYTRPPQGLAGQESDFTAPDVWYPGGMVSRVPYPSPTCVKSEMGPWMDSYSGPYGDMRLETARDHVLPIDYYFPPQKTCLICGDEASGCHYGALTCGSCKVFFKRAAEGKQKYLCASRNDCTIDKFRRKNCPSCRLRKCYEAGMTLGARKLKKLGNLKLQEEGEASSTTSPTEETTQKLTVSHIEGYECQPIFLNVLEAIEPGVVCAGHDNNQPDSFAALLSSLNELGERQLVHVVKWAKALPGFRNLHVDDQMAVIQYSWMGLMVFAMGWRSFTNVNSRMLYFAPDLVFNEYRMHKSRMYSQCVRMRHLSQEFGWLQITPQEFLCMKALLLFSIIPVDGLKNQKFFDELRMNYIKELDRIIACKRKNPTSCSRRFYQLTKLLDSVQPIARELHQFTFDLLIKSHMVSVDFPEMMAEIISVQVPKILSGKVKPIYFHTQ
Sequence of Retinoic acid receptor RXR-alpha (Homo sapiens) (P19793 whole entry, looked up, the tested form may be a part): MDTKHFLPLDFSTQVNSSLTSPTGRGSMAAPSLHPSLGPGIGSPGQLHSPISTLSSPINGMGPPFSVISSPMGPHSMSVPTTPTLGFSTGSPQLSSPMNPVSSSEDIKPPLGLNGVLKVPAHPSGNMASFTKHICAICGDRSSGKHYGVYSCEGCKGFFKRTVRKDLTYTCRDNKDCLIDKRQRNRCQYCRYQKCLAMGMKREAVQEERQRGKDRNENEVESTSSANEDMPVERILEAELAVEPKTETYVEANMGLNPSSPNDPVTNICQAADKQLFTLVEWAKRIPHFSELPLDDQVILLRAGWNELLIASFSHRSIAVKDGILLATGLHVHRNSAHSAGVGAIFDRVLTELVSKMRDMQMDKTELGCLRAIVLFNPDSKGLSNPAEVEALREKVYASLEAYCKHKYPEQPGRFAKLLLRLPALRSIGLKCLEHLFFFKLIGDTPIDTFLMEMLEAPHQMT
Sequence of mouse Estrogen Receptor alpha (Era), Esr1 (gene 13982) (P19785 whole entry, looked up): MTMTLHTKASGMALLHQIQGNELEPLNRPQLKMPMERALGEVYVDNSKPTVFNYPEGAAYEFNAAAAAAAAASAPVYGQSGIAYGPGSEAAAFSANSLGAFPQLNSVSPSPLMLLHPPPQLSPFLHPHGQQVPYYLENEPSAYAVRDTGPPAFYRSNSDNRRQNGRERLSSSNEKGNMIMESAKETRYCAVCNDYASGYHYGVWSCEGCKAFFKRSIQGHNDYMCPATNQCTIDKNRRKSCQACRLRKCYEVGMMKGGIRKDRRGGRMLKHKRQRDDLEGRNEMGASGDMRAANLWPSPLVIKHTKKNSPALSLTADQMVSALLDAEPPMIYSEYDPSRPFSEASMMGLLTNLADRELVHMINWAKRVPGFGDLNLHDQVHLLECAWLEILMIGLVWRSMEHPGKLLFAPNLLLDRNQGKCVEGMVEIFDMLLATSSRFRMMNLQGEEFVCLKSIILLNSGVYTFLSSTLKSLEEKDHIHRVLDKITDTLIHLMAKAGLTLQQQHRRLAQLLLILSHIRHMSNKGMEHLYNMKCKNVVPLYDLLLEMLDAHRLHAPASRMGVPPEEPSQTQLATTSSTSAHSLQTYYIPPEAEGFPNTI
Sequence of Bile acid receptor (Homo sapiens) (Q96RI1 whole entry, looked up, the tested form may be a part): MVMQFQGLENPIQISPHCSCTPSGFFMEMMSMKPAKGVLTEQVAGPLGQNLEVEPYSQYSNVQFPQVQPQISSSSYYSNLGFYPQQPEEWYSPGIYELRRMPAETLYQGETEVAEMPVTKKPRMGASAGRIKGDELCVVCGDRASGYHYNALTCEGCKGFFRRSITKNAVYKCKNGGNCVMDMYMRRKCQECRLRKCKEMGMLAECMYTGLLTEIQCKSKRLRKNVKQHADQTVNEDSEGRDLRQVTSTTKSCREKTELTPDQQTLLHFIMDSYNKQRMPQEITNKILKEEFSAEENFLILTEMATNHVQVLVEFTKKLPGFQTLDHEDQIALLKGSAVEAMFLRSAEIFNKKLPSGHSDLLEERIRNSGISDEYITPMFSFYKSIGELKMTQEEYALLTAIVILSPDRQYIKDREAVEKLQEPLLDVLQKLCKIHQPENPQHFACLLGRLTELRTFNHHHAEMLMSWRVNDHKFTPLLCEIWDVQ
Sequence of Estrogen receptor (Homo sapiens) (P03372 whole entry, looked up): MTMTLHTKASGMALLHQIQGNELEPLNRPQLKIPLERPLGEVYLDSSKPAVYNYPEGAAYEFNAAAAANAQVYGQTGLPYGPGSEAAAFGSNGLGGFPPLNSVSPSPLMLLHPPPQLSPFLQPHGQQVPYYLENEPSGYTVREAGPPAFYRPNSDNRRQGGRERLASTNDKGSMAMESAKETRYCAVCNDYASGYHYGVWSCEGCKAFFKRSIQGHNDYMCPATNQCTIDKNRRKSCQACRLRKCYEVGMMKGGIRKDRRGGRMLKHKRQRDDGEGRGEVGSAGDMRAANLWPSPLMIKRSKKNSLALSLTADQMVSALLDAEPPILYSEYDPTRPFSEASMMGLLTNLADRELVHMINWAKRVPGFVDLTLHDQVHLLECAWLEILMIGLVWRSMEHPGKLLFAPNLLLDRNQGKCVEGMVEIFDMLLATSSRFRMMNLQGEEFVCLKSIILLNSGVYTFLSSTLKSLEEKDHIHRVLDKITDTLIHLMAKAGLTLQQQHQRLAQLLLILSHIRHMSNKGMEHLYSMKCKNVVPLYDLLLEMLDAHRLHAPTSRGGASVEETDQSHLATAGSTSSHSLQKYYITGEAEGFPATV
Sequence of Peroxisome proliferator-activated receptor gamma (Homo sapiens) (P37231 whole entry, looked up): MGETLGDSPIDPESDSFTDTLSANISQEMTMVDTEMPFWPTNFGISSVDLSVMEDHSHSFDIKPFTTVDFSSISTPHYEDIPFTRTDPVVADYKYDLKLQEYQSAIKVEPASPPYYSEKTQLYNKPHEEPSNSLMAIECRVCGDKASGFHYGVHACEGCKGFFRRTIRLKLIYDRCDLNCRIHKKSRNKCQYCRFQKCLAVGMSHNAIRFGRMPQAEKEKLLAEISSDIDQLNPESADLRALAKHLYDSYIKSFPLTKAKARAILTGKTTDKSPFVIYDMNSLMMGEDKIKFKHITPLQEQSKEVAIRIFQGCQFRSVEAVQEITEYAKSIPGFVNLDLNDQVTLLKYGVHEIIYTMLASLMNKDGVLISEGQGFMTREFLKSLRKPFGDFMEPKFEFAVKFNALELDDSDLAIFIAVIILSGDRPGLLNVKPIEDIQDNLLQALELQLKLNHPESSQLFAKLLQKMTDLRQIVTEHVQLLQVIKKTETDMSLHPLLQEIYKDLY
Sequence of Estrogen receptor beta (Homo sapiens) (Q92731 whole entry, looked up, the tested form may be a part): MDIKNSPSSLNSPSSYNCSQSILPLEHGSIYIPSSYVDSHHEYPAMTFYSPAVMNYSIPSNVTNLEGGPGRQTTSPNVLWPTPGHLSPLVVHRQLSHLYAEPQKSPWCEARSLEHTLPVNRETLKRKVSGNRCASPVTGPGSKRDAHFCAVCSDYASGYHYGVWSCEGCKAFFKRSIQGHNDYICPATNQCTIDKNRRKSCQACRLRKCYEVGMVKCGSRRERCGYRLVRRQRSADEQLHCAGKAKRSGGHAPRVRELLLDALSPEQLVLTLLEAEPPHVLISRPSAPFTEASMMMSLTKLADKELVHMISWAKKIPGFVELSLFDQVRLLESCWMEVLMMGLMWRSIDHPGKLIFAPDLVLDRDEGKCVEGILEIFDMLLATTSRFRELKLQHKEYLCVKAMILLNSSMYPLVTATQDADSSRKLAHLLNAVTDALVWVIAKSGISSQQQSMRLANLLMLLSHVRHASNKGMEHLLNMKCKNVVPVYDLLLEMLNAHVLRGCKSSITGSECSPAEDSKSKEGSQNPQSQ

Usually AC50 stands for the concentration giving half of the maximal activity seen. For the compound `CCCCCCCCCCCCCCCCOS(=O)(=O)O`, in experiment [1], the AC50 is 7.04 µM (active). The call in experiment [2], in experiment [3], in experiment [4], in [5], in [6] and in experiment [7] was inactive. Besides, the compound was called inactive in [8], in [9] and in [10].

As for `Cc1nc(-c2ccccn2)ncc1C(=O)Nn1cc(C)c2cc(F)ccc21`, the compound was classed as inactive in [2], in [3], in [4], in experiment [5], in [11] and in experiment [8]. Further, the outcome in experiment [9] and in [10] was inactive.

For `CC(C)c1nnc2ccc(-c3ocnc3-c3cc(F)ccc3F)cn12`, the outcome in [3], in experiment [4], in experiment [5], in experiment [6], in experiment [11] and in [7] was inactive. Also, the call in experiment [8], in experiment [9], in experiment [12], in [13], in experiment [14] and in [15] was inactive. Moreover, the compound was called inactive in [16], in experiment [17], in [18] and in [19].

Take `CC(C)CC(C)O` (stereo not given): the compound was called inactive in [3], in [4], in [5], in experiment [6], in [7] and in experiment [8]. The compound was called inactive in experiment [9].

For `CCCCOC(=O)c1ccccc1`, the compound was classed as inactive in experiment [2], in experiment [4], in experiment [5], in [7], in experiment [8] and in experiment [9].

Regarding `OC[C@H]1O[C@@H]2O[C@H]3[C@H](O)[C@@H](O)[C@@H](O[C@H]4[C@H](O)[C@@H](O)[C@@H](O[C@H]5[C@H](O)[C@@H](O)[C@@H](O[C@H]6[C@H](O)[C@@H](O)[C@@H](O[C@H]7[C@H](O)[C@@H](O)[C@@H](O[C@H]1[C@H](O)[C@H]2O)O[C@@H]7CO)O[C@@H]6CO)O[C@@H]5CO)O[C@@H]4CO)O[C@@H]3CO`, the AC50 in [1] is 10.3 µM (active). For the same compound, the compound was classed as inactive in [3], in [4], in experiment [5], in [7], in experiment [8] and in experiment [9]. Also, in [10], the compound was classed as inactive.

With `CCOc1ccc2[nH]cc(C(=O)NCc3ccccc3)c(=O)c2n1`, the compound was classed as inactive in experiment [3], in experiment [4], in experiment [5], in experiment [6], in experiment [11] and in [8]. Besides, the outcome in experiment [9], in [13], in experiment [18] and in experiment [19] was inactive. For the same compound, the AC50 in experiment [14] was 68.1 µM (active).

Consider `Nc1ccn([C@@H]2O[C@H](CO)[C@@H](O)[C@@H]2O)c(=O)n1`, for which the outcome in [1], in [4], in experiment [6], in experiment [11], in [7] and in experiment [8] was inactive. The compound was classed as inactive in [9], in experiment [12], in experiment [13], in experiment [14], in [15] and in experiment [16]. Also, the call in experiment [17] was inactive. The concentration at half-maximal activity (AC50) in experiment [5] is 62.2 µM (active).
